Assay results taken from the supplement of paper PMC10338343.
± gives the standard deviation.

test system: MILI (PIWIL2) piRISC loaded with L1MC piRNA (26 nt); assay: pre-steady-state target cleavage rate (min^-1); guide: L1MC piRNA 5'p-UAACUAAAUACUAUGCAAGCUGUAGG; MIWI and MILI are mouse PIWI proteins and EfPiwi is from a freshwater sponge; tags in brackets are library labels; higher = faster piRNA-guided slicing of the target; settings: auxiliary factor: 500 nM mouse GTSF1
Procedure, shortened: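 Cleave-'n-Seq measured uncleaved targets by sequencing after a transcribed, DNA-blocked target RNA library […] was mixed with 1 nM active affinity-purified piRISC holding one synthetic guide, with or without 500 nM GTSF1 partner protein, at 33 °C in HEPES–potassium acetate buffer for 0–8 or 0–960 min. Counts were normalised to depth and to weakly complementary targets, three trials were pooled, and k3 was capped at 0.0001 min^-1. A burst-and-steady-state fit gave the pre-steady-state cleavage rate.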
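Further: 1 nM active piRISC with 0.1 nM target library at 33 °C single turnover.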

Sequence	pre-steady-state target cleavage rate
UCCUGGAUGAGCUAGCAUAGUAUUUACUUA	0.169 ± 0.042
UCCUGGAUGUCGAUGCAUAGUAUUUAGAUUA	0.0599 ± 0.016
UCCUGGAUGUCGAAGCAUAGUAUUUAGUAUA	0.0394 ± 0.0091
UCCUGGAUGUGCUUGCAUGUAUUUAGUUA	0.00502 ± 0.0043
UCCUGGAUGUCCUUGCUAUGUAUUUAGUAA	0.00762 ± 0.0042
UCCUGGAACAGCUUGCAUACUAUUUACAAA	0.0166 ± 0.0064
UCCUGGAUGACGAUGCAUAGUAUUUAGAAA	0.139 ± 0.035
UCCUGGAACAGGAAGCAUAGUAUUUACAAA	0.061 ± 0.02
UCCUGGAACAGGAAGCAUAGUAUUUUCAAA	0.00836 ± 0.0043
UCCUGCUACAGCUUGCAUUGUAUUUUCAAA	0.0201 ± 0.0084
UCCUGCUACAGCUUGCAUACUAUUUACAAA	0.0741 ± 0.024
UCCUGGAACAGCUUGCUUAGAAUUUAGUUA	0.0285 ± 0.0057
UCCUGGAACAGCUUGCAAUCUAUUUAGUAA	0.025 ± 0.0099
UCCUCCUACAGCUUCCAUACUAUUUAGUUA	0.0171 ± 0.0071
UCCUGGAUGUCCUAGCAUAGUAUUUUGUUA	0.0105 ± 0.0061
UCCUGGAUGUGCUUGCUUAGAAUUUAGUUA	0.00417 ± 0.0032
UCCUGGAUGUCGAUGCAUAGUUUUUAGUAA	0.0058 ± 0.0029

Sequence	pre-steady-state target cleavage rate
UCCUGGAUCAGCUUGCAUAGUUUUUAGAAA	0.0202 ± 0.0088
UCCUGGAUGACGUUGCAUAGUAUUUAGAAA	0.0501 ± 0.014
UCCUGGAUCAGCUUGCAUAGUUUUUUCAAA	0.00833 ± 0.0048
UCCUGGAUGUCGAUGCAUAGUAUUCAGUUA	0.0263 ± 0.0083
UCCUGGAUGUCCUUGCAUAGUAUUAGUUA	0.0068 ± 0.004
UCCUGGAACAGCUUGCAUAGUAUAAAGUAA	0.249 ± 0.063
UCCUGGUACUGCUUGCAUAGUAUUUACUUA	0.0201 ± 0.0085
UCCUCCUACUGCUUGCAUAGUAUUUACAAA	0.0424 ± 0.011
UCCUGGAUGUGCUUGCAUAGUAUAUAGAUA	0.00547 ± 0.0037
UCCUGGAACAGCUUGCAUAGUAAAAACAAA	0.0763 ± 0.031
UCCUGGAUCACCUUCCAUAGUAUUUAGUUA	0.0405 ± 0.012
UCCUGGUUGUGCUUGCAUAGUAUUUACAAA	0.00786 ± 0.0048
UCCUGGAACAGCUUGCAUAGGAUUUAGUUA	0.00777 ± 0.0035
UCCUGGAACAGCUUGCAUACUAUUUACUUA	0.0611 ± 0.015
UCCUGGAUCAGCUUGCAUAGUAUAAACAAA	0.0772 ± 0.019
UCCUGCUACUCGUUGCAUAGUAUUUAGAAA	0.179 ± 0.032

same assay, conditions: auxiliary factor: none (no GTSF1)

Sequence	pre-steady-state target cleavage rate
UCCUGGAUGUCGAACGUAUGUAUUUUCAAA [g6:g11:cont:t1A]	< 0.0001
UCCUGGAUGUCGAACGCUAGUAUUUAGUUA	< 0.0001
UCCUGGAUGUCGAAGCAUAGAAUUUACUUA	< 0.0001
UCCUGGAUGUCGAACGUUAGUAUUUAGUAA	< 0.0001
UCCUGGAUGUCGAAGCAGUAGUAUUUAGUUA	< 0.0001
UCCUGGAUGUCGAACCAUAGUAUGUUAGUUA	< 0.0001
UCCUGGAUGUCGAACGUAUGUAUUUCGUUA	< 0.0001
